Assay outcomes: PubChem, National Center for Advancing Translational Sciences (NCATS)
Hits are enriched below; roughly 19% of the tested compounds scored in any of these assays.
HT1080 IDH1KD tx – qHTS for induction of synthetic lethality in tumor cells producing 2HG: qHTS for the HT-1080-IDH1KD cell line | HT-1080 IDH1 knockdown viability, ATP luminescence, 48 h | Potency, µM (doses to about 46.1 µM), for inactives: top-dose activity, negative = toxicity, hits mostly cytotoxic | 360,000 compounds, 2% hits;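 also: 0% = DMSO wells and -100% = cell-free medium wells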
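% activity derives from luminescence (CellTiter-Glo), normalised to DMSO and no-cell wells. HT-1080-IDH1KD cells, 750/well, had 48 h compound exposure at 37 °C.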
KB-V1 MDR tox – qHTS assay for MDR1-selective chemotherapeutics: Primary screen using the drug-selected MDR subline cells KB-V1; Potency, µM (doses to about 46.1 µM), hits mostly cytotoxic; 400,000 compounds, 3.4% hits; AID 1347076, 2019; KB-V1 MDR cells viability, CellTiter-Glo, 72 h; also: nearly all actives have a fitted effect of over 60% in size
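KB-V1 MDR subline cells in DMEM (phenol-red free, 10% FBS) exposed to compounds in qHTS concentration series for 72 h at 37 degrees C. Viability read by CellTiter-Glo luminescence; concentration-effect curves fitted after normalization and correction.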
TDP1 cell noCPT – qHTS for Inhibitors of human tyrosyl-DNA phosphodiesterase 1 (TDP1): qHTS in cells in absence of CPT. AID 686978, 2013. DT40 Tdp1-/- hTDP1 cells, no CPT, ATP luminescence, 48 h. Potency, µM (highest dose often 46.2 µM), without a hit: top-dose activity change, negative = growth inhibition, hits mostly inhibitors. 420,000 compounds, 15% hits; also: nearly all actives have a fitted effect of over 55% in size
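Compound effects on proliferation are scored in DT40 Tdp1-/-;hTDP1 cells in the absence of CPT. ATP levels (CellTiter-Glo luminescence) are recorded after a ≥48 hr, 37 °C incubation.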
TDP1 cell CPT – qHTS for Inhibitors of human tyrosyl-DNA phosphodiesterase 1 (TDP1): qHTS in cells in presence of CPT. chicken DT40 Tdp1-/-;hTDP1 cells + 20 nM CPT, ATP luminescence, 48 h. Potency, µM (top dose mostly 46.2 µM), for the others: at the highest dose activity change, negative = growth inhibition, usual class: inhibitors. 420,000 compounds, 12% hits; also: nearly all actives have a fitted effect of over 55% in size
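Chicken DT40 Tdp1-/- cells complemented with human TDP1, 400 cells/well, exposed to compounds plus 20 nM camptothecin for at least 48 h at 37 C; viability read as ATP content by CellTiter-Glo luminescence.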
KB-3-1 tox – qHTS assay for MDR1-selective chemotherapeutics: Primary screen using the parental adenocarcinoma cell KB-3-1; Potency, µM (titrated, usually from 46.1 µM), actives largely listed as cytotoxic; KB-3-1 viability, CellTiter-Glo ATP luminescence, 72 h; 400,000 compounds, 1.4% hits; also: nearly all actives have a fitted effect of over 60% in size
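Cells are dispensed, compounds pinned in, plates held at 37 °C for 72 h, then CellTiter-Glo is added and luminescence read after 10 minutes. Cell line: parental KB-3-1 in phenol-red-free DMEM, 10% FBS.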
HT1080-NT tox – qHTS for induction of synthetic lethality in tumor cells producing 2HG: qHTS for the HT-1080-NT fibrosarcoma cell line; 360,000 compounds, 1.6% hits; AID 686970, 2013; HT-1080-NT fibrosarcoma viability, CellTiter-Glo ATP luminescence, 48 h; Potency, µM (doses to about 46.1 µM), for inactives: top-dose activity, negative = less viability, most hits filed as cytotoxic;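 also: NT is the 2HG producing partner of a matched IDH1 knockdown line; 0% = DMSO-treated cells and -100% = media-only wells without cells; nearly all actives have a fitted effect of over 55% in size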
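HT-1080-NT fibrosarcoma cells (2HG-overproducing), 750 cells/well in RPMI with 5% FBS, dosed after 2 h and incubated 48 h at 37C. CellTiter-Glo luminescence normalized to DMSO and no-cell wells; concentration-response curves fitted and classed.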
Starred values were filed as active, the others as inactive; i = inactive; ? = inconclusive; . = not tested or not shown; [ ] = another dose, or the depositor's remark. Calls follow the shape of the dose curve; as a rule, active = well fitted curve in the direction sought with a large enough effect; inconclusive = small, poorly fitted or top-dose-only effect, or another doubt; inactive = no such curve, though single readings can be large; an effect the other way counts as inactive or inconclusive. Unless noted, % is scaled to controls: 0 for no effect and ±100 for the full control effect; potency is read from the fitted curve at half-maximal effect.

SMILES	HT1080 IDH1KD tx	KB-V1 MDR tox	TDP1 cell noCPT	TDP1 cell CPT	KB-3-1 tox	HT1080-NT tox
COc1cccc(N(C(=O)c2ccco2)c2nc(-c3sc(NC(=O)c4ccco4)nc3C)cs2)c1	-23.6%	i	14.6µM*	14.6µM*	5.8µM*	-15.4%
Cc1cccc(NS(=O)(=O)c2ccc(C(=O)N3CCC3)cc2)c1C	-4.8%	i	?	-14.6%	i	-0.1%
Cc1ccccc1NC(=O)c1ccc(-c2ccc(Cl)cc2Cl)o1	-1.4%	i	13µM*	?	i	-5.4%
OCC1OC(c2ccc(OCc3ccccc3)cc2OCc2ccccc2)C(O)C1O (centres undefined)	-5.5%	i	9.2µM*	10.3µM*	i	-10.4%
CCOC(=O)c1cc2c(c(-c3cccc(C#Cc4ccc(OC)c(OC)c4)c3)n1)[C@@H](CCO)N(S(=O)C(C)(C)C)C2 (some centres undefined)	-12.0%	i	?	?	i	-19.9%
Cc1ccc(NC(=O)CN(C)C(=O)COC(=O)[C@@H](NC(=O)c2ccccc2F)C(C)C)cc1	1.4%	i	-2.1%	-22.4%	i	5.0%
Cc1occc1C(=O)N/N=C/c1ccc(N(C)C)cc1	23.1µM*	i	-23.6%	-0.5%	i	?
Cc1cc(C(=O)COC(=O)Cc2ccc(Br)cc2)c(C)n1C	4.6%	i	11.1%	0.5%	i	2.1%[9.24 µM]
O=C(c1cn(-c2ccccc2)nc1-c1cccs1)N(CCO)Cc1ccccc1	-17.9%	i	18.4µM*	-28.7%	i	-23.1%
O=C(COC(=O)CC1Sc2ccccc2NC1=O)NCc1ccccc1 (centres undefined)	-9.4%	i	-10.7%	-12.2%	i	-7.8%
O=C(Nc1ccccc1)c1ccc2c(O)c(S(=O)(=O)c3ccc(Cl)cc3)c(=O)[nH]c2c1	.	i	1.3%	7.8%	i	.
CNC(=O)C1CCC(Cn2c(=O)c3sccc3n(CC(=O)Nc3ccc(C)c(F)c3)c2=O)CC1 (centres undefined)	.	?	?	?	i	.
Cc1ccc(CNC(=O)CN(C)S(=O)(=O)c2ccc(F)cc2)cc1	3.8%	i	-20.1%	-11.7%	i	-9.0%
O=C(NC1CC1)c1ccc2nc([C@@H]3O[C@H](CO)[C@H](O)[C@H](O)[C@H]3O)[nH]c2c1	?	i	-6.2%	-14.7%	i	4.2%
CCCN1C(=O)/C(=C\C=C2/C=CN(CC)c3ccccc32)SC1=S	9.0%	?	10.3µM*	?	i	0.0%
O=C1NC(Cc2ccc(O)cc2)c2nc3ccc(F)cc3c(=O)n2-c2cc3ccccc3cc21 (centres undefined)	16.4µM*	?	25.9µM*	?	13µM*	11.6µM*
CC(C)c1ccc(NC(=O)C(c2ccccc2)N2CCN(C(=O)c3ccco3)CC2)cc1 (centres undefined)	-23.1%	i	18.4µM*	?	i	-13.2%
Cc1cc(C)c2c(C)c(C(=O)Nc3c(C)n(C)n(-c4ccccc4)c3=O)oc2c1	-15.2%	8.2µM*	?	?	i	-0.7%
COc1ccc(/C=N/NC(=O)c2cccc(NC(=O)c3ccccc3Cl)c2)cc1	2.31µM*	i	4.61µM*	3.66µM*	16.4µM*	5.8µM*
COC(=O)c1cccc(-c2cc(Cl)c3c(c2)CC(CNC(=O)c2cccnc2)O3)c1 (centres undefined)	.	.	?	16.6%[9.04 µM]	.	.
CCn1cc(CNC(=O)c2c(-c3c(Cl)cccc3Cl)noc2C)c(C)n1	-2.1%	i	-21.4%	-17.0%	i	-1.9%
COC(=O)C1=C(C)NC(=O)NC1c1ccc(-c2ccccc2Cl)o1 (centres undefined)	?	?	16.4µM*	10.3µM*	i	?
CCC(=O)N1c2ccc(S(=O)(=O)NCc3cccc(OC)c3)cc2CC1C (centres undefined)	.	i	?	?	i	.
Cc1c(-c2ccccc2)oc2c(C(=O)N3CCN(c4ccc([N+](=O)[O-])cc4)CC3)cccc2c1=O	1.5%	?	20.6µM*	16.4µM*	i	-1.1%
Cc1cc([N+](=O)[O-])cc2c1NC(=O)C2(O)N1CCOCC1 (centres undefined)	2.2%	i	-19.0%	?	i	4.7%
SMILES	HT1080 IDH1KD tx	KB-V1 MDR tox	TDP1 cell noCPT	TDP1 cell CPT	KB-3-1 tox	HT1080-NT tox
O=[N+]([O-])c1ccc(N/N=C/c2c[nH]c3ccccc23)c(S(=O)(=O)Nc2ccc(Cl)cc2)c1	-22.5%	?	23.1µM*	?	?	-2.0%
Cc1ccccc1N1CCN(C2CCCN(C(=O)c3csc(C(C)C)n3)C2)CC1 (centres undefined)	-13.6%	i	?	?	i	-9.2%
CN(C)c1ccc(/C=N/NC(=O)c2ccccc2Cl)cc1	8.2µM*	?	7.31µM*	5.8µM*	?	11.6µM*
COc1ccccc1N(C(=O)c1csnn1)C(C(=O)NC1CCCC1)c1ccccc1 (centres undefined)	9.9%	?	-13.4%	8.1%	i	10.5%
O=C(Nc1ccc(N2CCN(C(=O)c3ccco3)CC2)cc1)c1ccco1	15.5%	i	5.0%	-0.2%	i	7.0%
CCOC(=O)N1CCN(c2ccc(C(F)(F)F)cn2)CC1	9.3%	?	-29.5%	-28.0%	i	11.9%
O=C(c1ccco1)c1cn(CCOc2ccc(F)cc2)c2ccccc12	.	i	?	?	i	.
COc1cc2c(cc1OC)C(c1ccccc1C(F)(F)F)CC(=O)N2 (centres undefined)	-16.1%	i	?	-3.2%	i	-20.4%
CN(C)CCN(C(=O)/C=C/c1cccs1)c1nc2ccc(Br)cc2s1	-13.9%	i	?	?	i	-11.4%
COc1ccc(Cl)cc1NC(=O)CN(C)C(=O)c1cn(-c2ccccc2)nc1-c1cccnc1	-28.0%	?	?	18.4µM*	i	-10.4%
CC(=O)c1c(C)oc2ccc(N(C(=O)Oc3ccccc3)S(=O)(=O)c3ccc(Cl)cc3)cc12	.	i	-10.0%	-2.5%	i	.
COc1ccc(NC(=O)c2c(NCc3ccc(C)o3)sc3c2CCC(C)C3)cc1 (centres undefined)	.	i	9.2µM*	23.1µM*	i	.
O=C(Nc1ccc(N2CCN(C(=O)c3ccc(Cl)cc3)CC2)cc1)c1cc2ccccc2o1	3.8%	i	-19.1%	?	i	8.5%
